Results: the supplement of paper PMC11732987, “Enantioselective OTUD7B fragment discovery through chemoproteomics screening and high-throughput optimisation” (Communications Chemistry, 2025)

Key:
Test in all cases: log2 ratio of Biotin-Ahx-Ub-VS probe labelling (fragment/DMSO); higher = less target engagement (more negative = stronger competition), active = hit call of the paper (q ≤ 0.05, log2 ratio ≤ -1)
Settings in all cases: compound concentration: 200 uM; treatment time: 3 h
USP42 = target: T1, USP42 (UniProt Q9H9J4)
T1 sequence (whole entry): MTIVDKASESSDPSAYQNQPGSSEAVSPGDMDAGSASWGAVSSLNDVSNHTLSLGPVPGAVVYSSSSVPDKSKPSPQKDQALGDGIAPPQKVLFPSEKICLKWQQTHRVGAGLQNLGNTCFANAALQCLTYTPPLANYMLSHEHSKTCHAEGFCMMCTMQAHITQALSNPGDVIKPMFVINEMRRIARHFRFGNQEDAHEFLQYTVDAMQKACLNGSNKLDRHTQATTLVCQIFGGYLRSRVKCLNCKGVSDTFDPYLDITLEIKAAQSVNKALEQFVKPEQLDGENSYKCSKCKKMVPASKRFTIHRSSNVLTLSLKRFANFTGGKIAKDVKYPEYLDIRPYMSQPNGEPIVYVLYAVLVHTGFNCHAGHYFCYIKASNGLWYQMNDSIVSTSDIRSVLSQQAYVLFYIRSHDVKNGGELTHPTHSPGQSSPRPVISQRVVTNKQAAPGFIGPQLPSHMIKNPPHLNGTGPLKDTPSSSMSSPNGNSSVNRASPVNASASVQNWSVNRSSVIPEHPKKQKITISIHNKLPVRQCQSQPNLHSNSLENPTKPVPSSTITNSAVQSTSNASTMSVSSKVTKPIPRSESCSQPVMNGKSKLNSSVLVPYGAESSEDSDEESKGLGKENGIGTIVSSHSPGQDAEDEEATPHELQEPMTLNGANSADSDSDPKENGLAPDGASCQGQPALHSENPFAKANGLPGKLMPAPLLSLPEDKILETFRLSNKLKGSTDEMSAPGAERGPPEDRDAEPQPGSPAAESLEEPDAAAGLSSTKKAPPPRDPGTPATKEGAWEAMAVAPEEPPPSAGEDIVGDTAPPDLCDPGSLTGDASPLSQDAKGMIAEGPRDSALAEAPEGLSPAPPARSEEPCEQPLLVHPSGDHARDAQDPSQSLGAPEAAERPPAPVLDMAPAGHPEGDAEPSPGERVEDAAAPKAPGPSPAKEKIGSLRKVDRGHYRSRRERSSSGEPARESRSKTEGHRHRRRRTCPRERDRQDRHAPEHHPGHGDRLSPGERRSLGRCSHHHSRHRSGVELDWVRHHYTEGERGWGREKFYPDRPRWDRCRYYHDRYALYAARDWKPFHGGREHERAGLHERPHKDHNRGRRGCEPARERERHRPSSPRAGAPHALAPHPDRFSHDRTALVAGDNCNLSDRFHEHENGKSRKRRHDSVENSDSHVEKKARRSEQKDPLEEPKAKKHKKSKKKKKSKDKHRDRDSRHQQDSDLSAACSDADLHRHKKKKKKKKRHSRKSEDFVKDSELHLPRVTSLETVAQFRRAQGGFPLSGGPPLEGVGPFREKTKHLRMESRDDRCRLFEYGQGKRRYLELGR
Procedure, shortened: (§1)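 Each value is an average log2 ratio of fragment to vehicle, tested by unpaired t-test. The underlying Spectronaut label-free quantities were global-median-normalised, and only proteins with ≥2 unique peptides were included. Triplicate HEK293T lysate samples (495 µg) were exposed to fragment at 200 µM or vehicle for 3 h, then to Biotin-Ahx-Ub-VS at 0.5 µM final for 1 h, before NeutrAvidin enrichment of labelled DUBs, LysC and trypsin digestion, and diaPASEF LC-MS/MS.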

USP46 = USP46 (UniProt P62068)
USP46, sequence (P62068 whole entry): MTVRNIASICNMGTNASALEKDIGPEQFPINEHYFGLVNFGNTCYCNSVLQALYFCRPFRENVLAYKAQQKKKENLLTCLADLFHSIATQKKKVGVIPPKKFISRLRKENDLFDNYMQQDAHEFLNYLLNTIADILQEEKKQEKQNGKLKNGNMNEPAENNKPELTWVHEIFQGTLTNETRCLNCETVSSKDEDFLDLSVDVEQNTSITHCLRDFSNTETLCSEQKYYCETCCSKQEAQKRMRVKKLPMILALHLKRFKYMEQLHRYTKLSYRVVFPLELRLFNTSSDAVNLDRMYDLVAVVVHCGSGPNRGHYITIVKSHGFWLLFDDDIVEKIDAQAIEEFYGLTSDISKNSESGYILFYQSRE
Procedure, shortened: as §1

USP47 = target: T2, USP47 (UniProt Q96K76)
T2 sequence (whole entry): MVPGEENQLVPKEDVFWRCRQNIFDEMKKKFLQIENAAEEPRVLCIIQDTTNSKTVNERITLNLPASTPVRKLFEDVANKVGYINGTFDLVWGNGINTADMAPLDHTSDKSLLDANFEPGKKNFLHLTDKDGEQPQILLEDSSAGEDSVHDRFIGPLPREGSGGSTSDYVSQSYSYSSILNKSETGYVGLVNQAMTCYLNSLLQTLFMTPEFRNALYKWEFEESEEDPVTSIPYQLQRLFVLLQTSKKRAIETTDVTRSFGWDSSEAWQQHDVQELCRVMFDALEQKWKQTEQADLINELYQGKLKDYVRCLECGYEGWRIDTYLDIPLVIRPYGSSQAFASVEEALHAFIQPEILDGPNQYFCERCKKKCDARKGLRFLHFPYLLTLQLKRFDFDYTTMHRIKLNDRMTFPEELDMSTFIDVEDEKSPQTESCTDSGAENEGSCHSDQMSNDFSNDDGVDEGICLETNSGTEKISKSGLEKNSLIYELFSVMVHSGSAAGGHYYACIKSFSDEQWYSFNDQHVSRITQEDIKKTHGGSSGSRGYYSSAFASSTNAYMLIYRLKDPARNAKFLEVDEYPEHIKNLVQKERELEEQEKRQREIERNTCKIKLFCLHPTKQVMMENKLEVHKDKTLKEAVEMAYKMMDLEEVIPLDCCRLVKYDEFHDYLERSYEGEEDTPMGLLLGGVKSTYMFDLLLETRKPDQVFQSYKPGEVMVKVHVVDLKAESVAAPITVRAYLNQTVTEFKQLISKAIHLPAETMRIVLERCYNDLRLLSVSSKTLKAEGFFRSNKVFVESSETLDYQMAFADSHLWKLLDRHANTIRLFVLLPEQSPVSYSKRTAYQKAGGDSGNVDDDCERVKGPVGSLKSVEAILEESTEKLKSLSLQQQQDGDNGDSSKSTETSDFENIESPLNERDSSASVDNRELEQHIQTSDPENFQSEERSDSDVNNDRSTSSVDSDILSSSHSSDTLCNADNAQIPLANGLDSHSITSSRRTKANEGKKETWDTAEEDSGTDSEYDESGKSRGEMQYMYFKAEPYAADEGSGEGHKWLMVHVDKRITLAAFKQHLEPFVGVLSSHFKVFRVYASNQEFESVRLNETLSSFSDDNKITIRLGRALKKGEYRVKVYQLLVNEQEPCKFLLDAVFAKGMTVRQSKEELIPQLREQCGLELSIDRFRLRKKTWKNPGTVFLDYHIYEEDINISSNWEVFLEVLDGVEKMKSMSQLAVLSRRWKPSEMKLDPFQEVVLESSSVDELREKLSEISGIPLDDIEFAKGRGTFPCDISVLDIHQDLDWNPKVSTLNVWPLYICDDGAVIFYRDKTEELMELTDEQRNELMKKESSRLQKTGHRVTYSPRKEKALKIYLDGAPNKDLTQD
Procedure, shortened: as §1

USP48 = target: T3, USP48 (UniProt Q86UV5)
T3 sequence (whole entry): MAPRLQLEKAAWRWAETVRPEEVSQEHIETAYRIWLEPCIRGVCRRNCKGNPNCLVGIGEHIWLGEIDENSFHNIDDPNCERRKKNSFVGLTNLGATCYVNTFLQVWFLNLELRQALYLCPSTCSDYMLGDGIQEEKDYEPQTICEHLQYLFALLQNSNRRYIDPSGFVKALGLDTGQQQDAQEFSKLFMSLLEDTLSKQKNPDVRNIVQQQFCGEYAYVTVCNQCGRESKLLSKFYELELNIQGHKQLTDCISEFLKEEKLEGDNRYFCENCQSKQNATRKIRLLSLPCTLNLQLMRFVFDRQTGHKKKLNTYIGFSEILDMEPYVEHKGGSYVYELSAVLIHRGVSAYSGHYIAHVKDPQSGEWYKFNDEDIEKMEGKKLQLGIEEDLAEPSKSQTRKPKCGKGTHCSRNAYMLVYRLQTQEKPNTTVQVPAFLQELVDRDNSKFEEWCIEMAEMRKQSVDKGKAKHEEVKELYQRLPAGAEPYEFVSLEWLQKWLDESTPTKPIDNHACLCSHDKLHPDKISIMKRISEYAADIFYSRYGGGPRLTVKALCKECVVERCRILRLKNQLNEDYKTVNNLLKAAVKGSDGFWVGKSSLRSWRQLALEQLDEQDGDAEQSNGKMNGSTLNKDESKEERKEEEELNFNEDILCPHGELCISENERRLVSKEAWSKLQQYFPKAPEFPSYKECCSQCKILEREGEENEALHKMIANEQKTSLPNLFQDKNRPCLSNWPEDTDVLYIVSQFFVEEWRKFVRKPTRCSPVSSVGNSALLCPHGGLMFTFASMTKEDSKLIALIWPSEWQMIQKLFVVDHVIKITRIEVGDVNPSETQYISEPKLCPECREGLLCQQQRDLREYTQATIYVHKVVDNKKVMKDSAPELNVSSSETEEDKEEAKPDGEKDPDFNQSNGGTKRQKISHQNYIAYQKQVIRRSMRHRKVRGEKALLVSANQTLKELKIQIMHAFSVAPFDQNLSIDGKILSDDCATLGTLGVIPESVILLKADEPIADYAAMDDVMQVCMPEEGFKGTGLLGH
Procedure, shortened: as §1

USP5 = target: T4, USP5 (UniProt P45974)
T4 sequence (whole entry): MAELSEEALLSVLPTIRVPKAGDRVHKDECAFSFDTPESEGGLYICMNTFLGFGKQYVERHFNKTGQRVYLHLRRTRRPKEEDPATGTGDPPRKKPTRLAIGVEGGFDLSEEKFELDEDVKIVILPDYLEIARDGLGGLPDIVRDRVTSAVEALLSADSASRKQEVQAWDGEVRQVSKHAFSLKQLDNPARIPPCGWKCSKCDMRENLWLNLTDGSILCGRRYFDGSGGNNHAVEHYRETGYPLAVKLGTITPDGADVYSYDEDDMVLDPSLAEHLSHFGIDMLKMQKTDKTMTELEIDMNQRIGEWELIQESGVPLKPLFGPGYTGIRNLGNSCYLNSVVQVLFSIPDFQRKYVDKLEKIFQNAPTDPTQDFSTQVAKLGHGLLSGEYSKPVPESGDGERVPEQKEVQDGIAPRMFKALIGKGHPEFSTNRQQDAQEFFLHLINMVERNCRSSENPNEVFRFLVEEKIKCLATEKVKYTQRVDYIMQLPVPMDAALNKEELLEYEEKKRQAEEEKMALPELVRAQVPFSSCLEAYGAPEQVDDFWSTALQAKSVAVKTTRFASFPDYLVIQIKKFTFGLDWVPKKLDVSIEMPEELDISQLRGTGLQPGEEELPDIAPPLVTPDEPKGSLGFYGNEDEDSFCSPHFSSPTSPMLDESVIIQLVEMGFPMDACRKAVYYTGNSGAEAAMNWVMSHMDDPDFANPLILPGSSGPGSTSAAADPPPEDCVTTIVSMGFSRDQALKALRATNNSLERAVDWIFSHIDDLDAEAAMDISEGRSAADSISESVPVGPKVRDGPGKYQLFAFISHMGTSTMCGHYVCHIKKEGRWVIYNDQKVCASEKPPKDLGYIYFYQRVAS
Procedure, shortened: as §1

USP54 = USP54 (UniProt Q70EL1)
USP54, sequence (Q70EL1 whole entry): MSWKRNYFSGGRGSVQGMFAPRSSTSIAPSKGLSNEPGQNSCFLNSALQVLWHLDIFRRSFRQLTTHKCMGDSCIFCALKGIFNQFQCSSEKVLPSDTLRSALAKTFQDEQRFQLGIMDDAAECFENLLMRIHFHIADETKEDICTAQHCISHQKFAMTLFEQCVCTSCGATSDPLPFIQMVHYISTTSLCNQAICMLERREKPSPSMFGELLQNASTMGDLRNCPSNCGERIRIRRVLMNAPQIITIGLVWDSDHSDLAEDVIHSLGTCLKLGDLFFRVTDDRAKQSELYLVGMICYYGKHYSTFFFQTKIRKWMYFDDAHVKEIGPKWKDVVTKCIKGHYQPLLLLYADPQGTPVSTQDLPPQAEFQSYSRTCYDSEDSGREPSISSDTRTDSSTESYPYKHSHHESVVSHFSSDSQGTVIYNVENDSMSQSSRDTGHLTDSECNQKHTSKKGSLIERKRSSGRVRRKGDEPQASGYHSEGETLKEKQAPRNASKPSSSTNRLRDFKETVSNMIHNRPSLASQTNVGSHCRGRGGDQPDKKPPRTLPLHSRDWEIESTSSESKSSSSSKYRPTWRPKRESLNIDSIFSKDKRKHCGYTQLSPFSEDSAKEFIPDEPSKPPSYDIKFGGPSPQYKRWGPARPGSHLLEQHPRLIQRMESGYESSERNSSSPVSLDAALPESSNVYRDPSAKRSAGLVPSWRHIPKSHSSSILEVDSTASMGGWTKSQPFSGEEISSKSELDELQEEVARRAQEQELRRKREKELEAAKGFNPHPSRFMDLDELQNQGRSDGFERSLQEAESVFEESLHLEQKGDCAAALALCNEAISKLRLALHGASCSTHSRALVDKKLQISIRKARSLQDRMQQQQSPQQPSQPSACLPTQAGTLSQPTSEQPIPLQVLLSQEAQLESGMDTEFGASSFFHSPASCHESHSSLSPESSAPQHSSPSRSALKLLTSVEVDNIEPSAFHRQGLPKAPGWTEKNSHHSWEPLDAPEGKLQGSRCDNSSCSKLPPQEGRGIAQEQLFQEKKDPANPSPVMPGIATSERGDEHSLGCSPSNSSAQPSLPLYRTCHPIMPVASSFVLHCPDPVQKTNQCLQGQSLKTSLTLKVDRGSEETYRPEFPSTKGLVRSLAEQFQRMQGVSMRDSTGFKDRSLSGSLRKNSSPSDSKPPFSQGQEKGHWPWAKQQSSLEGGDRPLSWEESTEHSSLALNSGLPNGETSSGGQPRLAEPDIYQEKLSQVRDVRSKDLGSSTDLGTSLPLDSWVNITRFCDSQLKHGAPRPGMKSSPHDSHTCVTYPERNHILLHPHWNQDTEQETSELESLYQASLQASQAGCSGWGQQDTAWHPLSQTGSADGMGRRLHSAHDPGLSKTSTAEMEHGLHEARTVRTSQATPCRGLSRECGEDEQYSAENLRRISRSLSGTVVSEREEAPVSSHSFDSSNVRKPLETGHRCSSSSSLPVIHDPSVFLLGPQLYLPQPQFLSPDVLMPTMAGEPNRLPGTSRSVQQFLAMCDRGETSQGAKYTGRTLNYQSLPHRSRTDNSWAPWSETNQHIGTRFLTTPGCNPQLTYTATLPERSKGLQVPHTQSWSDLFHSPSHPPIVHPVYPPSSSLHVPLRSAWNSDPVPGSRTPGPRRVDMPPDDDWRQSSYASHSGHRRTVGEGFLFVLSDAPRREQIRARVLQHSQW
Procedure, shortened: as §1

USP7 = USP7 (UniProt Q93009)
USP7, sequence (Q93009 whole entry, looked up): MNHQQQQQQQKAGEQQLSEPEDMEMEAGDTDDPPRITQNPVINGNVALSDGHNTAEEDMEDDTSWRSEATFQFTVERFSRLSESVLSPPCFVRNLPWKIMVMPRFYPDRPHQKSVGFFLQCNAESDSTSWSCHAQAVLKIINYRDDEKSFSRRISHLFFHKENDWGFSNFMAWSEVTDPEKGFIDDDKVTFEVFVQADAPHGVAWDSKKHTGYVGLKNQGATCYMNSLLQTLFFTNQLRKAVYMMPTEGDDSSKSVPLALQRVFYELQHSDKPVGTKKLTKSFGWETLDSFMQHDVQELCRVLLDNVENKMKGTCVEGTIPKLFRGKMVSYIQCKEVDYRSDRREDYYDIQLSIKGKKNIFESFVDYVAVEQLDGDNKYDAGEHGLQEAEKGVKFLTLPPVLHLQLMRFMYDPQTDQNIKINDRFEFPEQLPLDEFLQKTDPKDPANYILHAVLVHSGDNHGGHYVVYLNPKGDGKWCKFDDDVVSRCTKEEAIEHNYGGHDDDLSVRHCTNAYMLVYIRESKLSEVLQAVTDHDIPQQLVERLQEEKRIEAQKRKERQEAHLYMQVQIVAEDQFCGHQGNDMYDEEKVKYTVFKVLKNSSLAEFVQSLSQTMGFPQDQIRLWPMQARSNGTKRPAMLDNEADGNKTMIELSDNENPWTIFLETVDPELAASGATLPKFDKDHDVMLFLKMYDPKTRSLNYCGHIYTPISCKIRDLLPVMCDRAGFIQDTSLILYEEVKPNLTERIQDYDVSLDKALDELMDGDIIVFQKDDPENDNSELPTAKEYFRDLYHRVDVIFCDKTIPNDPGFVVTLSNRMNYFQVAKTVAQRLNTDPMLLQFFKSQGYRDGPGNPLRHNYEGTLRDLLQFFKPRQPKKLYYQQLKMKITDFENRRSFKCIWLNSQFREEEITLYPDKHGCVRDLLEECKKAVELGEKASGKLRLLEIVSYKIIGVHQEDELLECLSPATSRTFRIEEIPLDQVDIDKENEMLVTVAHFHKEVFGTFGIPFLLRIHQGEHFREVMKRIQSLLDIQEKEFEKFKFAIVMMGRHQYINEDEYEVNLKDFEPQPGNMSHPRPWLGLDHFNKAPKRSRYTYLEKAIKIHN
Procedure, shortened: as §1

USP8 = target: T5, USP8 (UniProt P40818)
T5 sequence (whole entry): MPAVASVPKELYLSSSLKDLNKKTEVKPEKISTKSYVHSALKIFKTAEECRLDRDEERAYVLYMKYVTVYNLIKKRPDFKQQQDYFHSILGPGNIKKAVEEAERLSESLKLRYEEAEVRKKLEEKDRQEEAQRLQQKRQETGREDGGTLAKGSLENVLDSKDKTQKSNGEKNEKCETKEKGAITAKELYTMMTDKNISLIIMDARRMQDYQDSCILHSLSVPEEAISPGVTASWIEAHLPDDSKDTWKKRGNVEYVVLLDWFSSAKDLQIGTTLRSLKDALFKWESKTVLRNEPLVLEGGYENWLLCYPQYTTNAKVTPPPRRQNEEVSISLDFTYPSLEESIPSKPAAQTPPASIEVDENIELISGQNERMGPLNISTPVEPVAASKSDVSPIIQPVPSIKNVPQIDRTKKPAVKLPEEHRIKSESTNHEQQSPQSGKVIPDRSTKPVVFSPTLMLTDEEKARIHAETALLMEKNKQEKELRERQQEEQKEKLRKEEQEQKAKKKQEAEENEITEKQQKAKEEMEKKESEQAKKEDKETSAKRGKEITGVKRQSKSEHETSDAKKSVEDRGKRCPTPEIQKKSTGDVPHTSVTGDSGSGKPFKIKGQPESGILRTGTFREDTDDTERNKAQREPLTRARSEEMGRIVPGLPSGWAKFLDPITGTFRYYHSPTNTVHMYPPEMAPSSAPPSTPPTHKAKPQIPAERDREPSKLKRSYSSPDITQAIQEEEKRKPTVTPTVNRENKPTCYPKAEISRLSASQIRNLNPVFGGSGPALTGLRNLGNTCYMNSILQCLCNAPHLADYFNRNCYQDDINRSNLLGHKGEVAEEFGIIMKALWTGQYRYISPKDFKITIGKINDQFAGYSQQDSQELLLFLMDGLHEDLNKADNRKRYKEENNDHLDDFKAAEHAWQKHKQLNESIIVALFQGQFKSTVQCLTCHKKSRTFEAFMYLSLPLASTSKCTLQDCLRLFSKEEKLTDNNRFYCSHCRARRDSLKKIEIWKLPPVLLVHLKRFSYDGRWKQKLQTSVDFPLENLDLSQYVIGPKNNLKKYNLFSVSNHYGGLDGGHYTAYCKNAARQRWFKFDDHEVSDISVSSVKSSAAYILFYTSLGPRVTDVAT
Procedure, shortened: as §1

USP9X = USP9X (UniProt Q93008)
Procedure, shortened: as §1

UniProt O00487 = target: UniProt O00487
UniProt O00487, sequence (O00487 whole entry): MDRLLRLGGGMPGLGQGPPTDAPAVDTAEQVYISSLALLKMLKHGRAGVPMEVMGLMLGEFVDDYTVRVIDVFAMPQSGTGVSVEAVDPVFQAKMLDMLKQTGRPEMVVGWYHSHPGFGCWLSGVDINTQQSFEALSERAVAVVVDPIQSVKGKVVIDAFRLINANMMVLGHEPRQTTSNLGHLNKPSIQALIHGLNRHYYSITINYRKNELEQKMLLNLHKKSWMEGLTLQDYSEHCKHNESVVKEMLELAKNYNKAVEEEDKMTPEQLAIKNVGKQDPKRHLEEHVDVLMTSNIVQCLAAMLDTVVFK
Procedure, shortened: as §1

Measured: log2 ratio of Biotin-Ahx-Ub-VS probe labelling

CC(NC(=O)CCl)c1cccc2ccccc12 (stereo not given)
inactive: USP42 -0.241 | USP46 0.159 | USP47 -0.308 | USP48 -0.368 | USP5 0.225 | USP54 0.115 | USP7 -0.339 | USP8 -0.651 | USP9X -0.285 | UniProt O00487 -0.0949
